Common to all, as to settings: mRNA level, 48 h; actives raise or lower the signal
Read-out in assay [1]: Insulin Like Growth Factor 1 (IGF1), IGF1 (gene 3479)
The assay can be described thus: LTEA_HepaRG_IGF1: Life Technologies and Expression Analysis (LTEA) Assay for Insulin Like Growth Factor 1 (IGF1) using HepaRG (AID 2283506). Put shortly:
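Endpoint: IGF1 mRNA change by qRT-PCR, housekeeping-normalized, fitted bidirectionally relative to 0.5% DMSO vehicle. Human HepaRG cells were treated 48 h in serum-free induction medium, eight half-log concentrations topping at 100 uM.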

Read-out in assay [2]: Intercellular Adhesion Molecule 1 (ICAM1), ICAM1 (gene 3383)
The assay can be described thus: LTEA_HepaRG_ICAM1: Life Technologies and Expression Analysis (LTEA) Assay for Intercellular Adhesion Molecule 1 (ICAM1) using HepaRG (AID 2283507). Put shortly: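 Differentiated human HepaRG cells in serum-free induction medium exposed 48 h in duplicate to 8 half-log concentrations (top 100 uM, 0.5% DMSO). ICAM1 mRNA quantified by TaqMan qRT-PCR, normalized to ACTB, GAPDH and POLR2A; bidirectional fitting versus DMSO.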

Read-out in assay [3]: Insulin-like growth factor-binding protein 1 (IGFBP1), IGFBP1 (gene 3484)
Briefly: LTEA_HepaRG_IGFBP1: Life Technologies and Expression Analysis (LTEA) Assay for Insulin-like growth factor-binding protein 1 (IGFBP1) using HepaRG (AID 2283508). An outline of the steps: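 HepaRG cells, plated 48 h then switched to serum-free induction medium, exposed in duplicate for 48 h to 8-point half-log series from 100 uM in 0.5% DMSO. mRNA measured by qRT-PCR, normalized to ACTB/GAPDH/POLR2A; bidirectional fit versus DMSO.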

Read-out in assay [4]: Interleukin 6 Receptor (IL6R), IL6R (gene 3570)
Briefly: LTEA_HepaRG_IL6R: Life Technologies and Expression Analysis (LTEA) Assay for Interleukin 6 Receptor (IL6R) using HepaRG (AID 2283510). Put shortly: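 In this HepaRG screen, test chemicals act on cells for 48 h at up to 100 uM (eight half-log points, duplicate wells). IL6R expression is quantified by qRT-PCR after normalization to ACTB, GAPDH and POLR2A, with DMSO as baseline.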

Read-out in assay [5]: Potassium channel subfamily K member 1 (KCNK1), KCNK1 (gene 3775)
The assay can be described thus: LTEA_HepaRG_KCNK1: Life Technologies and Expression Analysis (LTEA) Assay for Potassium channel subfamily K member 1 (KCNK1) using HepaRG (AID 2283511). Put shortly: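 KCNK1 transcript measured by TaqMan qRT-PCR against three housekeeping genes, after HepaRG cells were treated 48 h with eight half-log concentrations (top 100 uM, 0.5% DMSO). Curves fitted bidirectionally relative to vehicle.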

Read-out in assay [6]: JUN Transcription Factor, JUN (gene 3725)
Briefly: LTEA_HepaRG_JUN: Life Technologies and Expression Analysis (LTEA) Assay for JUN Transcription Factor using HepaRG (AID 2283513). Put shortly:
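Gene-expression endpoint: JUN mRNA (qRT-PCR, normalized to three reference genes) in HepaRG cultures treated 48 h with chemicals, duplicate wells, 100 uM maximum with half-log dilutions; bidirectional fitting relative to 0.5% DMSO.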

Read-out in assay [7]: Lipase C (LIPC), LIPC (gene 3990)
Briefly: LTEA_HepaRG_LIPC: Life Technologies and Expression Analysis (LTEA) Assay for Lipase C (LIPC) using HepaRG (AID 2283514). An outline of the steps:
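LIPC expression was quantified by qRT-PCR against three housekeeping genes (ACTB, GAPDH, POLR2A). Differentiated human HepaRG cells received eight half-log doses (top 100 uM, 0.5% DMSO) in duplicate for 48 h; fitting bidirectional relative to DMSO.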

Read-out in assay [8]: Lipoprotein lipase (LPL), LPL (gene 4023)
Briefly: LTEA_HepaRG_LPL: Life Technologies and Expression Analysis (LTEA) Assay for Lipoprotein lipase (LPL) using HepaRG (AID 2283515). An outline of the steps: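 LPL transcript levels quantified by TaqMan qRT-PCR against three housekeeping genes after 48 h chemical treatment of HepaRG cells. Eight-point half-log series from 100 uM in 0.5% DMSO, tested in duplicate; bidirectional fitting versus vehicle.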

Read-out in assay [9]: MicroRNA 122 (MIR122), gene 406906
Briefly: LTEA_HepaRG_MIR122: Life Technologies and Expression Analysis (LTEA) Assay for MicroRNA 122 (MIR122) using HepaRG (AID 2283516). Note: the transcript read is the microRNA miR-122. Put shortly:
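Changes in transcript abundance, up or down relative to 0.5% DMSO vehicle, were scored after 48 h chemical treatment of HepaRG cells (maximum 100 uM). Quantification used TaqMan qRT-PCR normalized to housekeeping genes.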

Read-out in assay [10]: matrix metalloproteinase-10 (MMP10), MMP10 (gene 4319)
Briefly: LTEA_HepaRG_MMP10: Life Technologies and Expression Analysis (LTEA) Assay for matrix metalloproteinase-10 (MMP10) using HepaRG (AID 2283517). Put shortly: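 Expression measured by TaqMan qRT-PCR with ACTB/GAPDH/POLR2A normalisation after 48 h chemical exposure of HepaRG cells. Eight half-log concentrations, top 100 uM, 0.5% DMSO vehicle, duplicates; gain or loss fitted against vehicle.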

Read-out in another assay: MYC, MYC (gene 4609)
Briefly: LTEA_HepaRG_MYC: Life Technologies and Expression Analysis (LTEA) Assay for MYC using HepaRG (AID 2283518). Put shortly:
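Differentiated HepaRG cells exposed 48 h in serum-free induction medium to 8 concentrations (top 100 uM, half-log steps; 0.5% DMSO), duplicate. MYC mRNA measured by Fluidigm qRT-PCR, normalized to ACTB, GAPDH, POLR2A; bidirectional fit versus DMSO.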

Read-out in assay [11]: matrix metalloproteinase-3 (MMP3), MMP3 (gene 4314)
Briefly: LTEA_HepaRG_MMP3: Life Technologies and Expression Analysis (LTEA) Assay for matrix metalloproteinase-3 (MMP3) using HepaRG (AID 2283519). An outline of the steps: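 Fluidigm-based TaqMan qRT-PCR, normalized to ACTB, GAPDH and POLR2A and fitted bidirectionally versus 0.5% DMSO, measured transcript levels. Treatment: duplicate 48 h exposures of HepaRG cells, ~100,000/well, to eight half-log concentrations topping at 100 uM.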

Read-out in assay [12]: Paternally Expressed 10 (PEG10), PEG10 (gene 23089)
The assay can be described thus: LTEA_HepaRG_PEG10: Life Technologies and Expression Analysis (LTEA) Assay for Paternally Expressed 10 (PEG10) using HepaRG (AID 2283520).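 For AC50: PEG10 transcript by qRT-PCR normalised to ACTB GAPDH and POLR2A.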 An outline of the steps:
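After 48 h exposure of differentiated HepaRG cells (0.5% DMSO vehicle, eight concentrations up to 100 uM, duplicates), PEG10 mRNA was measured by TaqMan qRT-PCR. Values were normalised to endogenous control genes and analysed bidirectionally against vehicle.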

Read-out in assay [13]: Protein phosphatase 2A (PPP2R4), PTPA (gene 5524)
Briefly: LTEA_HepaRG_PPP2R4: Life Technologies and Expression Analysis (LTEA) Assay for Protein phosphatase 2A (PPP2R4) using HepaRG (AID 2283522). Put shortly:
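Using HepaRG cultures maintained in 0.5% DMSO, chemicals are tested 48 h at up to 100 uM in duplicate. Induction or suppression of PPP2R4 mRNA, measured by qRT-PCR, is fitted bidirectionally against the vehicle baseline.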

Read-out in assay [14]: Phosphatase and tensin (PTEN), PTEN (gene 5728)
Briefly: LTEA_HepaRG_PTEN: Life Technologies and Expression Analysis (LTEA) Assay for Phosphatase and tensin (PTEN) using HepaRG (AID 2283523). An outline of the steps: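 Read-out: TaqMan qRT-PCR of PTEN transcript, normalized to three housekeeping genes, fitted in both directions against 0.5% DMSO. Differentiated human HepaRG cultures received chemicals for 48 h, eight-point half-log series topping at 100 uM.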

Read-out in assay [15]: solute carrier (SLC22A1), SLC22A1 (gene 6580)
The assay can be described thus: LTEA_HepaRG_SLC22A1: Life Technologies and Expression Analysis (LTEA) Assay for solute carrier (SLC22A1) using HepaRG (AID 2283524). An outline of the steps: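 Transcript level of SLC22A1 quantified by qRT-PCR (normalized to three housekeeping genes) after 48 h chemical exposure of HepaRG cells, eight concentrations up to 100 µM, half-log steps, 0.5% DMSO vehicle. Gain or loss relative to DMSO fitted bidirectionally.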

Read-out in assay [16]: Pyruvate Dehydrogenase Kinase 4 (PDK4), PDK4 (gene 5166)
Briefly: LTEA_HepaRG_PDK4: Life Technologies and Expression Analysis (LTEA) Assay for Pyruvate Dehydrogenase Kinase 4 (PDK4) using HepaRG (AID 2283525). An outline of the steps:
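Readout is qRT-PCR of PDK4 transcript, normalized to three housekeeping genes, with bidirectional fitting against 0.5% DMSO vehicle. Differentiated HepaRG cells were treated 48 h in serum-free induction medium, duplicate wells, eight-point half-log series topping at 100 uM.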

Read-out in assay [17]: Keratin 19 (KRT19), KRT19 (gene 3880)
The assay can be described thus: LTEA_HepaRG_KRT19: Life Technologies and Expression Analysis (LTEA) Assay for Keratin 19 (KRT19) using HepaRG (AID 2283512). An outline of the steps: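 Differentiated HepaRG cells in serum-free induction medium, exposed 48 h in duplicate to 8 half-log concentrations up to 100 uM in 0.5% DMSO. KRT19 mRNA by qRT-PCR, normalized to ACTB, GAPDH, POLR2A; bidirectional fit vs DMSO.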

Read-out in assay [18]: Nuclear factor NF-kappa-B p105 subunit (Homo sapiens) (UniProt P19838)
The assay can be described thus: LTEA_HepaRG_NFKB1: Life Technologies and Expression Analysis (LTEA) Assay for Nuclear Factor Kappa B Subunit 1 (NFKB1) using HepaRG (AID 2283521).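 For outcome: TaqMan qRT-PCR transcript normalised to ACTB GAPDH and POLR2A housekeeping genes.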 Put shortly: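 Differentiated human HepaRG cells in serum-free induction medium with 0.5% DMSO were exposed for 48 h to eight half-log concentrations, top 100 uM, in duplicate. NFKB1 mRNA measured by Fluidigm TaqMan qRT-PCR, normalised to ACTB, GAPDH and POLR2A; bidirectional fit versus DMSO.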

From PubChem BioAssay (EPA / NIEHS) come the findings set out here.

Activity calls are given as the source filed them. Rule for the calls: active = hit-call score of the fitted dose curve at least 0.9, where 1 is the maximum; inactive = score below 0.9.

Sequence of Nuclear factor NF-kappa-B p105 subunit (Homo sapiens) (P19838 whole entry, looked up): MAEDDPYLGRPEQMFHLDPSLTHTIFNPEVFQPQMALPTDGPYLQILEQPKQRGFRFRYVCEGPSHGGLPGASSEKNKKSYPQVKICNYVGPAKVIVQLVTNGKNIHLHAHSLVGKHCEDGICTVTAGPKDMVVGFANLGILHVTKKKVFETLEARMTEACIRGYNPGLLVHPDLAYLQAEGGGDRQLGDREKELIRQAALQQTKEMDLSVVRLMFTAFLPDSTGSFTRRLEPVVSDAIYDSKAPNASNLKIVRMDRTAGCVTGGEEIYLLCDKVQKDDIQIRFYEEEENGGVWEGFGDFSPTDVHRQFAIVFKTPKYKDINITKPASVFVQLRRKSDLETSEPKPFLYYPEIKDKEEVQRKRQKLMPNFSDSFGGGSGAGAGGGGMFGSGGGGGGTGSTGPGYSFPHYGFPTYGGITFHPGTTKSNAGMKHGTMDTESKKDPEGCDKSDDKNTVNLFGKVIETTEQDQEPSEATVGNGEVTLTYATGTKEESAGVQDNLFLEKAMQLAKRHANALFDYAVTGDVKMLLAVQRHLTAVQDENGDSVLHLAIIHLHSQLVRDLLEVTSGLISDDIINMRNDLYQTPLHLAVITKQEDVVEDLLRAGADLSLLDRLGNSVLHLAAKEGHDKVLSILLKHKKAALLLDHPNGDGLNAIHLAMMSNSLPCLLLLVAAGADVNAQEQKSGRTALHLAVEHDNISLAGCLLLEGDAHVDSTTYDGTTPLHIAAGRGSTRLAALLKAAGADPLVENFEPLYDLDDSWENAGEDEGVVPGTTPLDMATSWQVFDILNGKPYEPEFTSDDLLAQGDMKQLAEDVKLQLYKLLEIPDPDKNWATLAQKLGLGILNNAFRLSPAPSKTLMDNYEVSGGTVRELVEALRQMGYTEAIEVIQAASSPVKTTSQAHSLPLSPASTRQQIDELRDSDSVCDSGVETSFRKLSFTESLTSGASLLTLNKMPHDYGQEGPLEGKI

Broadly, the AC50 is the concentration at which the activity in the assay is half-maximal. With `COc1ccc2sc(C(=O)Nc3nnn[nH]3)c(OC(C)C)c2c1`, the compound was called inactive in assay [1], in [2], in assay [4], in assay [6], in assay [7] and in [10]. The compound was classed as inactive in assay [13] and in [14]. Besides, the AC50 was 23.6 µM (active) in assay [3]; 28.1 µM (active) in [5]; 12.7 µM (active) in [8]; 80.2 µM (active) in assay [9]; 38 µM (active) with MYC, MYC (gene 4609); 27.1 µM (active) in assay [11]. Besides, the values for the AC50 in [12], in assay [15] and in [16] were 35.8 µM (active), 97.4 µM (active) and 32.5 µM (active), respectively.
Take `O=C(O)c1cc(N=Nc2ccc(S(=O)(=O)Nc3ccccn3)cc2)ccc1O`: the result in assay [1], in [2], in [4], in [5], in [17] and in assay [6] was inactive. Further, the outcome in assay [7] was “inactive”; in assay [8], “inactive”; in [9], “inactive”; in assay [10], “inactive”; with MYC, MYC (gene 4609), “inactive”; in assay [12], “inactive”. Moreover, the call in assay [18], in assay [13], in [14], in [15] and in assay [16] was inactive.
In the case of `O=c1n(CC2CO2)c(=O)n(CC2CO2)c(=O)n1CC1CO1` (stereo not drawn), the outcome in assay [1], in [2], in [3], in assay [4], in assay [5] and in assay [6] was inactive. The outcome in assay [8] is “inactive”; in assay [9], “inactive”; in assay [10], “inactive”; with MYC, MYC (gene 4609), “inactive”; in assay [11], “inactive”; in assay [12] it was “inactive”. Besides, the result in assay [18], in assay [13], in assay [14] and in assay [15] was inactive. The AC50 in assay [7] is 71.5 µM (active).
On to `COc1cccc(-c2ccc(/C=C\CN3CCCCCC3)cc2Cl)c1`, for which the AC50 in assay [1] is 66.7 µM (active); in assay [2], 75.7 µM (active); in assay [3], 74.5 µM (active); in [5] it was 79.3 µM (active); in [6], 73.9 µM (active); in assay [7], 70.6 µM (active). Moreover, the AC50 is 79 µM (active) in assay [8]; 71.3 µM (active) in [10]; 81.1 µM (active) with MYC, MYC (gene 4609); 69.3 µM (active) in assay [11]; 59 µM (active) in [12]; 45.2 µM (active) in [18]. In addition, the AC50 in assay [15] was 74.4 µM (active). For the same compound, the compound was called inactive in [4], in assay [9], in assay [13] and in assay [14].
